# Data as given in ChEMBL document CHEMBL3433997, “St. Jude Leishmania screening dataset” (2016).
# Molecular target: Solute carrier family 2, facilitated glucose transporter member 1 (Homo sapiens) (UniProt P11166)
# Assay: ST_JUDE_LEISH: Cytotoxicity at 2uM final concentration against transgenic Leishmania Mexicana promastigotes LmGLUT1 that are glucose transport deficient and complemented with the human glucose transporter GLUT1. Activity is measured by DNA content using SYBR green in vitro
# Type: functional
# Sequence of Solute carrier family 2, facilitated glucose transporter member 1 (Homo sapiens) (P11166 whole entry): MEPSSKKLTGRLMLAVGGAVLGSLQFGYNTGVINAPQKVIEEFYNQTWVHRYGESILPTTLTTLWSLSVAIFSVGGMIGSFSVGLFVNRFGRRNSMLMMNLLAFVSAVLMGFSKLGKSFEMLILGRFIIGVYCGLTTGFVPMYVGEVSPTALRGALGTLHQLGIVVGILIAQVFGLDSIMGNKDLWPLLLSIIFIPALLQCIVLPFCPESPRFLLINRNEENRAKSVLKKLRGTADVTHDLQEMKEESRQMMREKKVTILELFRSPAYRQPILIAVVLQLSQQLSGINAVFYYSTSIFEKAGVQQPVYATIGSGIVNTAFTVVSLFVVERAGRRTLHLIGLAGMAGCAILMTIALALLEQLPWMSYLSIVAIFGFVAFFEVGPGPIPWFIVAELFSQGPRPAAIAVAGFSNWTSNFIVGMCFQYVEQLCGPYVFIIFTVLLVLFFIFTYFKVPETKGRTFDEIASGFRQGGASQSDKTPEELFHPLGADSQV
row,Compound,inhibition
1,COc1ccc2nccc(NCC3(O)CCN(CCc4ccc5c(c4)OCCO5)CC3)c2n1,4.99%
2,COc1cc(-c2cc(-c3ccc(S(C)(=O)=O)cc3)cnc2N)ccc1O,6.13%
3,Cc1cc(C(=O)Nc2ccc(-c3ccccc3)cc2)no1,2.6%
4,Cc1ccc(Nc2nc(C)cc(N3CCN(c4ccccc4)CC3)n2)cc1,5.18%
5,CCc1ccc(-n2c(NC(=O)c3ccccc3)nc3ccc(S(=O)(=O)NC(C)C(C)C)cc32)cc1 (centres undefined),-1.74%
6,COc1ccc2nccc(N/N=C/c3ccc([N+](=O)[O-])cc3)c2c1,-1.64%
7,CN(C)Cc1ccc(-c2cccc(Nc3nccc(NCC(O)c4ccccc4)n3)c2)cc1 (centres undefined),0.75%
8,C[C@H]1CN(Cc2cccc(-c3cc(CNC(=O)c4cccc(C(=O)c5ccc(Cl)c(Cl)c5)c4)ccc3F)c2)CCN1,1.24%
9,O=C(Nc1cccc(C2=NCCN2)c1)Nc1cccc(C2=NCCN2)c1,1.69%
